The source made the active and inactive calls. The calls were made as follows: active = hit-call score of the fitted dose curve at least 0.9, where 1 is the maximum; inactive = score below 0.9.
How the values were obtained:
Details in all cases: mRNA level, 48 h; actives raise or lower the signal
[1] = read-out: growth arrest and DNA damage 45 (GADD45A), GADD45A (gene 1647); test: LTEA_HepaRG_GADD45A: Life Technologies and Expression Analysis (LTEA) Assay for growth arrest and DNA damage 45 (GADD45A) using HepaRG (AID 2283458)
Outline: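 HepaRG, 48 h exposure, 8 conc. (top 100 uM, half-log steps), 0.5% DMSO vehicle, duplicates. Read-out: qRT-PCR mRNA level, housekeeping-normalized (ACTB/GAPDH/POLR2A). Curves fit bidirectionally vs DMSO baseline.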

[2] = read-out: Forkhead box O3 (FOXO3), FOXO3 (gene 2309); test: LTEA_HepaRG_FOXO3: Life Technologies and Expression Analysis (LTEA) Assay for Forkhead box O3 (FOXO3) using HepaRG (AID 2283459)
Outline: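 qRT-PCR readout of FOXO3 transcript, normalized to three housekeeping genes (ACTB, GAPDH, POLR2A); gain or loss fitted against 0.5% DMSO vehicle. HepaRG cells, 48 h chemical exposure, 8-point half-log series, top 100 uM.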

[3] = read-out: ABC Transporter (ABCB1), ABCB1 (gene 5243); test: LTEA_HepaRG_ABCB1: Life Technologies and Expression Analysis (LTEA) Assay for ABC Transporter (ABCB1) using HepaRG (AID 2283460)
Outline: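 HepaRG, 48 h exposure, 8-pt half-log series from 100 uM, 0.5% DMSO vehicle, duplicates. Readout: ABCB1 transcript by Fluidigm TaqMan qRT-PCR, housekeeping-normalized; bidirectional curve fit vs DMSO baseline.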

[4] = read-out: growth arrest and DNA damage 45 (GADD45B), GADD45B (gene 4616); test: LTEA_HepaRG_GADD45B: Life Technologies and Expression Analysis (LTEA) Assay for growth arrest and DNA damage 45 (GADD45B) using HepaRG (AID 2283461)
Experimental: LTEA_HepaRG is a cell based, multiplexed-readout assay that uses HepaRG, a human liver cell line, with measurements taken at 48 hours after chemical dosing on a 96-well plate.LTEA_HepaRG_GADD45B is one of 102 assay component(s) measured in the LTEA HepaRG cell culture assay. It is a marker of Cell proliferation, survival, death.Data from the assay component LTEA_HepaRG_GADD45B was analyzed into 1 endpoint. This assay endpoint, LTEA_HepaRG_GADD45B, was analyzed with bidirectional fitting relative to DMSO as the negative control and baseline of activity. Using a type of inducible reporter, measures of mRNA induction for gain or loss-of-signal activity can be used to understand regulation of transcription factor activity. To generalize the intended target to other relatable targets, this assay endpoint is annotated to the mutagenicity response intended target family, where the subfamily is Cell proliferation, survival, death.
A total of 1060 chemcials from the ToxCast library were tested in eight-point concentration-response experiments. Cell culture and cytotoxicity assays were conducted at Thermo Fisher Scientific's Custom Services facility (Madison, WI). A single lot of human HepaRG cells (Thermo Fisher Scientific, Frederick, MD) was used for the cell culture experiments. 96-well format collagen type I coated plates of human HepaRG cells were prepared using established methods. Briefly, cryopreserved HepaRG cells were thawed, plated at a density of approximately 100,000 cells/well in HepaRG Thaw, Plate, and General Purpose media (HPRG770, Thermo Fisher Scientific), and incubated for 48 hours. 0.5% DMSO was selected as vehicle control to balance the requisite need of DMSO in HepaRG cultures to maintain differentiation (for example, baseline metabolism, proportions of hepatocytes vs. cholangiocytes), while enabling further hepatic receptor pathway activation (for example, PXR and CAR) in response to chemical exposure. 48 hours after plating, the culture medium was replaced with HepaRG Serum-Free Incudtion Media. Cells were exposed to each test chemical in duplicate and maintained in CO2 incubators for another 48 hours. Chemical plates were thawed to room temperature and 200x concentrations of treatment groups were prepared. 8-point conentration-reponse curves were made with the highest exposure at 100 uM, followed by half-log dilutions, all in 0.5% DMSO. Each test plate contained variouse controls, induction positive controls (1mM phenobarbital), cytotoxicity positive controls ([…] aflatoxin B1), vehicle controls (0.5% DMSO), and total lysis controls (0.5% DMSO). Cell morphology images were taken using an Essen IncuCyte FLR automated microscope, with six 96-well plates imaged in about 24 minutes. Images were captured and exported and JPEG files. Spent culture media was transfered to black-well plates for the LDH assay, and remaining media was sorted at -80 C for later use. Cells were treated with RLT buffer and frozen until shipped for gene expression analysis. Total RNA was isolated from the cell suspension in 75 uL of Buffer RLT (Qiagen, Germantown, MD 20874) by Quintiles/Expression Analysis (Durham, NC) using a custom isolation procedure. Total RNA from each plate well was transferred to a preamplification plate. Fluidigm's 96.96 Dynamic ArrayTM (Fluidigm, Amsterdam, the Netherlands) technology was used for gene expression analyses by quantitative reverse transcription polymerase chain reaction (qRT-PCR, performed by Quintiles/Expression Analysis, Durham, NC)89. Standard TaqManTM Assays (Applied Biosystems/ThermoFisher Scientific, Foster City, CA) were used to assess the expression of 93 genes selected based on their selectivity and sensitivity to important hepatic receptors known to be modulated by environmental chemicals; importance in human hepatocyte functionality; and hepatotoxicity. […]

[5] = read-out: ABC Transporter (ABCC3), ABCC3 (gene 8714); test: LTEA_HepaRG_ABCC3: Life Technologies and Expression Analysis (LTEA) Assay for ABC Transporter (ABCC3) using HepaRG (AID 2283462)
Outline: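 Transcript level by TaqMan qRT-PCR, normalised to three housekeeping genes, fitted in both directions relative to vehicle. Chemicals tested in duplicate at eight half-log concentrations up to 100 uM for 48 h on HepaRG cells (0.5% DMSO).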

[6] = read-out: ABC Transporter (ABCB11), ABCB11 (gene 8647); test: LTEA_HepaRG_ABCB11: Life Technologies and Expression Analysis (LTEA) Assay for ABC Transporter (ABCB11) using HepaRG (AID 2283463)
Outline: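 HepaRG, 48 h exposure, 8-pt half-log CRC top 100 uM, 0.5% DMSO vehicle, duplicates. Readout: TaqMan qRT-PCR of ABCB11 mRNA, housekeeping-normalized (ACTB/GAPDH/POLR2A). Bidirectional fit vs DMSO baseline.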

[7] = read-out: ABC Transporter (ABCC2), ABCC2 (gene 1244); test: LTEA_HepaRG_ABCC2: Life Technologies and Expression Analysis (LTEA) Assay for ABC Transporter (ABCC2) using HepaRG (AID 2283464)
Outline: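 Endpoint is ABCC2 transcript level from qRT-PCR, normalized to three housekeeping genes and fitted bidirectionally relative to DMSO. Human HepaRG cells received test chemical for 48 h at up to 100 uM (8 points, half-log steps, 0.5% DMSO), duplicate wells.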

[8] = read-out: Broad substrate specificity ATP-binding cassette transporter ABCG2 (Homo sapiens) (UniProt Q9UNQ0); test: LTEA_HepaRG_ABCG2: Life Technologies and Expression Analysis (LTEA) Assay for ABC Transporter (ABCG2) using HepaRG (AID 2283465)
Outline: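 HepaRG, 48 h exposure, 8-pt half-log series from 100 uM, 0.5% DMSO vehicle, duplicates. Readout: ABCG2 transcript by qRT-PCR (Fluidigm array), housekeeping-normalized; bidirectional curve fit relative to DMSO baseline.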

[9] = read-out: ATP-citrate lyase (ACLY), ACLY (gene 47); test: LTEA_HepaRG_ACLY: Life Technologies and Expression Analysis (LTEA) Assay for ATP-citrate lyase (ACLY) using HepaRG (AID 2283466)
Outline: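 qRT-PCR readout of ACLY transcript after 48 h chemical treatment of HepaRG cells; expression normalized to three housekeeping genes. Eight-point half-log series, highest 100 uM, 0.5% DMSO vehicle. Gain or loss fitted against DMSO baseline.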

[10] = read-out: Peroxisomal acyl-coenzyme A oxidase 1 (ACOX1) gene, ACOX1 (gene 51); test: LTEA_HepaRG_ACOX1: Life Technologies and Expression Analysis (LTEA) Assay for Peroxisomal acyl-coenzyme A oxidase 1 (ACOX1) gene using HepaRG (AID 2283467)
Outline: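 HepaRG, 48 h chemical exposure, 8-pt half-log series from 100 uM top, 0.5% DMSO vehicle, duplicates. Readout: ACOX1 mRNA by Fluidigm qRT-PCR, housekeeping-normalized; bidirectional fit vs DMSO baseline.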

Measured: AC50

Sequence of Broad substrate specificity ATP-binding cassette transporter ABCG2 (Homo sapiens) (Q9UNQ0 whole entry, looked up): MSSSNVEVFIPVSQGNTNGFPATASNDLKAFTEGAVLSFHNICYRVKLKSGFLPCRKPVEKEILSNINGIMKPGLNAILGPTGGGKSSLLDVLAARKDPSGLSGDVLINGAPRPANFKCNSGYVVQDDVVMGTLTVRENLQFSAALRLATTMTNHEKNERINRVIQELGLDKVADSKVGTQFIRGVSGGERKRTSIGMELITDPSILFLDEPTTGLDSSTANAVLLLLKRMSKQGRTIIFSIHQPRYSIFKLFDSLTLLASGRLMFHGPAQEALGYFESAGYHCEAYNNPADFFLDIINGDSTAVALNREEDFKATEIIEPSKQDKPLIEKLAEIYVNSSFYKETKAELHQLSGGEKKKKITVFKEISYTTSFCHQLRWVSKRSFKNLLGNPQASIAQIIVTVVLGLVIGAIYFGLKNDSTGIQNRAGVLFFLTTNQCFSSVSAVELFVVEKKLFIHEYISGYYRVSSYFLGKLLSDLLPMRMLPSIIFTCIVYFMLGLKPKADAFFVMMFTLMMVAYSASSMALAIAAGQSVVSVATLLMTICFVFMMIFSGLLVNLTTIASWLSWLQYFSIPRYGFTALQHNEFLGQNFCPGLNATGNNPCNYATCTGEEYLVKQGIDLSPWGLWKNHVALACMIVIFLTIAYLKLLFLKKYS

C=C(C)C(N)=O
inactive: all assays above

CCCCOCCOCCO
inactive: all assays above

C#C[C@]1(O)CC[C@H]2[C@@H]3CCc4cc(O)ccc4[C@H]3CC[C@@]21C
inactive: all assays above

O=C(c1ccc(OCCN2CCCCC2)cc1)c1c(-c2ccc(O)cc2)sc2cc(O)ccc12
inactive: [1] | [2] | [8] | [9]
active: [3] 72.7 µM | [4] 92.8 µM | [5] 50 µM | [6] 7.18 µM | [7] 84.8 µM | [10] 68.6 µM

Reference: PubChem BioAssay (EPA / NIEHS)
